In PubChem BioAssay AID1159580 (chemical genetic matrix, 2015):
Values joined by “and” are separate entries in the source; they are usually repeats but may differ in a detail not shown here. Equal values may be shown once. The campaign covered roughly 5,500 compounds. About 2,000 (36%) were called active. About 18% were inconclusive and are not listed. Cut-off read from the data, not from the text of the source: active = normalized growth mostly below about 0.91 (no sharp cut-off); inconclusive = no clear call, values can overlap the other calls; inactive = mostly above about 0.92. The list shows a part of the results.

Assay: chemical genetic growth profiling, strain panel (AID 1159580);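 note: tested at 20 µM; growth read once vehicle control cultures reached saturation at 30 °C; 1 = growth at the plate median or of vehicle wells; lower values mean less growth of the strain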
Conditions: S. cerevisiae deletion strains, growth OD

Measured: normalized growth

CCOC(=O)NNc1nncc2ccccc12
inactive: locus YAL013W, strain DEP1, active compounds read low 0.992 | locus YAL021C, strain ccr4, active compounds read low 1 | locus YAL026C, strain drs2, active compounds read low 1.03 | locus YAL030W, strain snc1, active compounds read low 1.02 | locus YBL061C, strain skt5, active compounds read low 1.01 | locus YBR009C, strain hhf1, active compounds read low 0.973 | locus YBR021W, strain FUR4, active compounds read low 0.964 | locus YBR023C, strain chs3, active compounds read low 1.02 | locus YBR171W, strain sec66, active compounds read low 1.01 | locus YBR229C, strain ROT2, active compounds read low 0.991 | locus YBR231C, strain swc5, active compounds read low 0.993 | locus YBR279W, strain paf1, active compounds read low 1.02 | locus YCL011C, strain gbp2, active compounds read low 1.04 | locus YCL016C, strain dcc1, active compounds read low 1.03 | locus YCL029C, strain bik1, active compounds read low 0.97 | locus YCL061C, strain MRC1, active compounds read low 0.994 | locus YCL069W, strain vba3, active compounds read low 1.02 | locus YCR088W, strain abp1, active compounds read low 1.01 | locus YDL005C, strain med2, active compounds read low 1.03 | locus YDL035C, strain GPR1, active compounds read low 0.978 | locus YDL040C, strain nat1, active compounds read low 0.996 | locus YDL074C, strain BRE1, active compounds read low 1.01 | locus YDL101C, strain DUN1, active compounds read low 0.991 | locus YDL134C, strain PPH21, active compounds read low 0.979 | locus YDL185W, strain tfp1, active compounds read low 0.983 | locus YDL192W, strain arf1, active compounds read low 0.98 | locus YDR001C, strain nth1, active compounds read low 1.01 | locus YDR069C, strain doa4, active compounds read low 0.985 | locus YDR101C, strain arx1, active compounds read low 0.993 | locus YDR137W, strain rgp1, active compounds read low 1.03 | locus YDR150W, strain NUM1, active compounds read low 1 | locus YDR159W, strain sac3, active compounds read low 0.94 | locus YDR162C, strain NBP2, active compounds read low 0.987 | locus YDR195W, strain ref2 0.981 | locus YDR297W, strain sur2, active compounds read low 1 | locus YDR318W, strain mcm21, active compounds read low 0.974 | locus YDR334W, strain swr1, active compounds read low 1.03 | locus YDR335W, strain msn5, active compounds read low 1.01 | locus YDR388W, active compounds read low 0.973 | locus YDR392W, strain spt3, active compounds read low 0.998 | locus YDR502C, strain sam2, active compounds read low 0.969 | locus YEL003W, strain gim4, active compounds read low 0.998 | locus YEL037C, strain rad23, active compounds read low 1.02 | locus YEL061C, strain CIN8 (second series), active compounds read low 1 | locus YEL061C, strain CIN8, active compounds read low 1 | locus YER015W, strain faa2, active compounds read low 1.01 | locus YER016W, strain bim1, active compounds read low 1.02 | locus YER110C, active compounds read low 0.972 | locus YER111C, strain swi4, active compounds read low 1.01 | locus YER155C, strain BEM2 (second series), active compounds read low 1 | locus YER155C, strain BEM2, active compounds read low 0.99 | locus YER167W, strain BCK2, active compounds read low 0.989 | locus YFR010W, strain ubp6, active compounds read low 0.979 | locus YGL078C, strain dbp3, active compounds read low 0.98 | locus YGL086W, strain mad1, active compounds read low 0.995 | locus YGL167C, strain pmr1, active compounds read low 1 | locus YGL173C, strain kem1, active compounds read low 0.972 | locus YGL227W, strain vid30, active compounds read low 1.02 | locus YGL240W, strain doc1, active compounds read low 0.998 | locus YGL248W, strain PDE1, active compounds read low 1 | locus YGL253W, strain hxk2, active compounds read low 1.02 | locus YGR135W, strain pre9, active compounds read low 0.97 | locus YGR229C, strain SMI1, active compounds read low 0.984 | locus YGR252W, strain gcn5, active compounds read low 0.962 | locus YHR013C, strain ard1, active compounds read low 1.02 | locus YHR027C, strain rpn1, active compounds read low 0.993 | locus YHR030C, strain SLT2, active compounds read low 0.99 and 0.966 | locus YHR079C, strain IRE1 (second series), active compounds read low 0.983 | locus YHR079C, strain IRE1, active compounds read low 0.982 | locus YHR094C, strain hxt1, active compounds read low 0.973 | locus YHR129C, strain ARP1, active compounds read low 0.999 | locus YHR142W, strain chs7, active compounds read low 1.04 | locus YHR200W, strain rpn10, active compounds read low 0.981 | locus YIL066C, strain RNR3, active compounds read low 0.987 | locus YIL073C, strain SPO22, active compounds read low 0.913 | locus YIL125W, strain kgd1, active compounds read low 0.987 | locus YIR030C, strain dcg1, active compounds read low 0.977 | locus YJL092W, strain hpr5, active compounds read low 1.01 | locus YJL095W, strain BCK1 (second series), active compounds read low 1.02 | locus YJL095W, strain BCK1, active compounds read low 1.04 and 0.976 | locus YJL115W, strain asf1, active compounds read low 1.03 | locus YJL129C, strain trk1, active compounds read low 1.02 | locus YJL134W, strain LCB3, active compounds read low 0.994 | locus YJL154C, strain vps35, active compounds read low 1.01 | locus YJL164C, strain tpk1, active compounds read low 0.993 | locus YJL166W, strain qcr8, active compounds read low 0.983 | locus YJL168C, strain set2, active compounds read low 0.981 | locus YJL187C, strain SWE1 (second series), active compounds read low 1 | locus YJL187C, strain SWE1, active compounds read low 1.02 | locus YJR043C, strain POL32, active compounds read low 0.952
